# In the supplement of paper PMC11732987, “Enantioselective OTUD7B fragment discovery through chemoproteomics screening and high-throughput optimisation” (Communications Chemistry, 2025):
# Unmarked numbers belong to inactive results.
# Experiments:
# Test in all cases: log2 ratio of Biotin-Ahx-Ub-VS probe labelling (fragment/DMSO); higher = less target engagement (more negative = stronger competition), active = hit call of the paper (q ≤ 0.05, log2 ratio ≤ -1)
# Conditions in all cases: compound concentration: 200 uM; treatment time: 3 h
# USP19 = molecular target: T1, USP19 (UniProt O94966)
# T1 sequence (whole entry): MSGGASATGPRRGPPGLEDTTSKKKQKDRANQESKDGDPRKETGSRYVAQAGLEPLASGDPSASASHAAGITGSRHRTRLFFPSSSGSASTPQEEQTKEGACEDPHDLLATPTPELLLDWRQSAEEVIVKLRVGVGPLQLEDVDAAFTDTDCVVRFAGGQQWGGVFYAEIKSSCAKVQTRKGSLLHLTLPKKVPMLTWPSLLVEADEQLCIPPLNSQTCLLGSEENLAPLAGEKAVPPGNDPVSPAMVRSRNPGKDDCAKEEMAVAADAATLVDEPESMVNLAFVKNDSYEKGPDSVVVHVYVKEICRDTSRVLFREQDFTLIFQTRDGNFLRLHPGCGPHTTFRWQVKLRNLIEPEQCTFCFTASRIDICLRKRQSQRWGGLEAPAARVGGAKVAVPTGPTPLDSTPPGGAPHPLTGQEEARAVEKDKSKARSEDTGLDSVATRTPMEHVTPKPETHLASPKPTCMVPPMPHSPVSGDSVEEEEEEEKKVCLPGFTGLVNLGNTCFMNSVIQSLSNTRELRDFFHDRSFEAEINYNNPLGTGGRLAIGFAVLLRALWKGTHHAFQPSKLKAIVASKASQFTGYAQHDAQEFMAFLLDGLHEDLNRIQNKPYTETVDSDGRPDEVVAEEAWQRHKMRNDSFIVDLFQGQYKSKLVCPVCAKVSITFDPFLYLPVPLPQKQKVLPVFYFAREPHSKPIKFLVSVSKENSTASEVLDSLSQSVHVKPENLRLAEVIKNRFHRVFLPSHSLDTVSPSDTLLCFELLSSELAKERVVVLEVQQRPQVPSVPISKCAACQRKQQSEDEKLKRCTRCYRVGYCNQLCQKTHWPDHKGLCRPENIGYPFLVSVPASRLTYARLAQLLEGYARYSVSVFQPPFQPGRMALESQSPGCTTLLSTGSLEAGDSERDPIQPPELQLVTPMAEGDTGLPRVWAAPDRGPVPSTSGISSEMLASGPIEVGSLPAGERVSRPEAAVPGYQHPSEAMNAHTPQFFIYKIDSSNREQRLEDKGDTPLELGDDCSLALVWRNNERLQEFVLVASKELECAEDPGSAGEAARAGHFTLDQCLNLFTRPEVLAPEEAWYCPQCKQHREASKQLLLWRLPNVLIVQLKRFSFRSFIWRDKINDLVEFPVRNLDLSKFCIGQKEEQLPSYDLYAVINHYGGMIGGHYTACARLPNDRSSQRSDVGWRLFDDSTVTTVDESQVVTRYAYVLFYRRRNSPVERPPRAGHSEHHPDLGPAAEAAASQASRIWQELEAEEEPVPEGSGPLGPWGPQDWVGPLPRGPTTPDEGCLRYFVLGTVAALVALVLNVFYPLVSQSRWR
# Summary of the method: (§1)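 HEK293T lysate, 495 µg per sample in Tris/CHAPS/IGEPAL buffer with protease inhibitors, was treated in triplicate with fragment at 200 µM or vehicle for 3 h and then with Biotin-Ahx-Ub-VS at 0.5 µM final for 1 h. Labelled DUBs were NeutrAvidin-enriched, digested with LysC and trypsin, and run by diaPASEF LC-MS/MS. Spectronaut label-free quantities were global-median-normalised, and values are average log2 fragment/vehicle ratios by unpaired t-test on proteins with ≥2 unique peptides.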
# USP22 = molecular target: T2, USP22 (UniProt Q9UPT9)
# T2 sequence (whole entry): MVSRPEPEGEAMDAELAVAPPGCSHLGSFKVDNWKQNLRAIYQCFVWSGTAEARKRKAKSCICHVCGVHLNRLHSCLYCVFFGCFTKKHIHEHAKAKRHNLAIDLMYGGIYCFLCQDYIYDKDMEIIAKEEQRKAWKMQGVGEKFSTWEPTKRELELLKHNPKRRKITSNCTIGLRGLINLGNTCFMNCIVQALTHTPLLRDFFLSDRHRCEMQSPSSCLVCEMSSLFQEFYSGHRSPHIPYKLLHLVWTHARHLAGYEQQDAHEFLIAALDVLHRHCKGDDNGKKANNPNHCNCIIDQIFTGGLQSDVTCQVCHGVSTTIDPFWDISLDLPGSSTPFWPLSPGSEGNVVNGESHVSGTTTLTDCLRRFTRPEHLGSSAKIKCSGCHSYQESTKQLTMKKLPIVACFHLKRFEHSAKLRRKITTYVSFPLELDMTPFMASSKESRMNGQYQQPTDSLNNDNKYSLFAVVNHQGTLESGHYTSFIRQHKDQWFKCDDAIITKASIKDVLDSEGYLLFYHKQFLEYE
# Summary of the method: as §1
# USP24 = USP24 (UniProt Q9UPU5)
# Summary of the method: as §1
# USP25 = molecular target: T3, USP25 (UniProt Q9UHP3)
# T3 sequence (whole entry): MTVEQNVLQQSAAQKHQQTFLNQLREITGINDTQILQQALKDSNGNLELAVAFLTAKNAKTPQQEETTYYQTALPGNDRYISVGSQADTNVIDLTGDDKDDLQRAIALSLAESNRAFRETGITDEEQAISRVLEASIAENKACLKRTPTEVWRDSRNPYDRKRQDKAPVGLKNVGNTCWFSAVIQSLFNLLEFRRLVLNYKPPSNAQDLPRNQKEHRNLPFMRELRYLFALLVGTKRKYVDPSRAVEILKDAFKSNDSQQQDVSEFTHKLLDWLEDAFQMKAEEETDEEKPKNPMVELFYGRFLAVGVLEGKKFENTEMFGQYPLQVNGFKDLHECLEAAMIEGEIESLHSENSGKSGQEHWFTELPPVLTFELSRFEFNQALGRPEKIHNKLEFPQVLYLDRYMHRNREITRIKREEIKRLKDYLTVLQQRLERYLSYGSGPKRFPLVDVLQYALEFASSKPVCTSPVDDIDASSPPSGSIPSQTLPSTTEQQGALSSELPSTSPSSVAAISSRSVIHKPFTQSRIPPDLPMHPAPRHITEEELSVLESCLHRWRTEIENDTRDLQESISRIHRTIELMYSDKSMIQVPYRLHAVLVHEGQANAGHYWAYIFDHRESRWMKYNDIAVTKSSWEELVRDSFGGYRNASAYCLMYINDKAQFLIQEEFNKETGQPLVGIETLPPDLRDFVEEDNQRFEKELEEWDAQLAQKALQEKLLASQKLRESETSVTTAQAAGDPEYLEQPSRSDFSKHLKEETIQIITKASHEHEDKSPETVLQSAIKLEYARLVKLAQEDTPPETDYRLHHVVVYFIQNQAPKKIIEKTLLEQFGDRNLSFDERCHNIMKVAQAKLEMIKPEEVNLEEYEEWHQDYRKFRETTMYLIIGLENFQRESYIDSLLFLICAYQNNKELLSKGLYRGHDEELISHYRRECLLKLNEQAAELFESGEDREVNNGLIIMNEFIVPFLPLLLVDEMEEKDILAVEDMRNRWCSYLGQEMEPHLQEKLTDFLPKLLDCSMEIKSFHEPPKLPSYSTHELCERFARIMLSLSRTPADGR
# Summary of the method: as §1
# USP28 = molecular target: T4, USP28 (UniProt Q96RU2)
# T4 sequence (whole entry): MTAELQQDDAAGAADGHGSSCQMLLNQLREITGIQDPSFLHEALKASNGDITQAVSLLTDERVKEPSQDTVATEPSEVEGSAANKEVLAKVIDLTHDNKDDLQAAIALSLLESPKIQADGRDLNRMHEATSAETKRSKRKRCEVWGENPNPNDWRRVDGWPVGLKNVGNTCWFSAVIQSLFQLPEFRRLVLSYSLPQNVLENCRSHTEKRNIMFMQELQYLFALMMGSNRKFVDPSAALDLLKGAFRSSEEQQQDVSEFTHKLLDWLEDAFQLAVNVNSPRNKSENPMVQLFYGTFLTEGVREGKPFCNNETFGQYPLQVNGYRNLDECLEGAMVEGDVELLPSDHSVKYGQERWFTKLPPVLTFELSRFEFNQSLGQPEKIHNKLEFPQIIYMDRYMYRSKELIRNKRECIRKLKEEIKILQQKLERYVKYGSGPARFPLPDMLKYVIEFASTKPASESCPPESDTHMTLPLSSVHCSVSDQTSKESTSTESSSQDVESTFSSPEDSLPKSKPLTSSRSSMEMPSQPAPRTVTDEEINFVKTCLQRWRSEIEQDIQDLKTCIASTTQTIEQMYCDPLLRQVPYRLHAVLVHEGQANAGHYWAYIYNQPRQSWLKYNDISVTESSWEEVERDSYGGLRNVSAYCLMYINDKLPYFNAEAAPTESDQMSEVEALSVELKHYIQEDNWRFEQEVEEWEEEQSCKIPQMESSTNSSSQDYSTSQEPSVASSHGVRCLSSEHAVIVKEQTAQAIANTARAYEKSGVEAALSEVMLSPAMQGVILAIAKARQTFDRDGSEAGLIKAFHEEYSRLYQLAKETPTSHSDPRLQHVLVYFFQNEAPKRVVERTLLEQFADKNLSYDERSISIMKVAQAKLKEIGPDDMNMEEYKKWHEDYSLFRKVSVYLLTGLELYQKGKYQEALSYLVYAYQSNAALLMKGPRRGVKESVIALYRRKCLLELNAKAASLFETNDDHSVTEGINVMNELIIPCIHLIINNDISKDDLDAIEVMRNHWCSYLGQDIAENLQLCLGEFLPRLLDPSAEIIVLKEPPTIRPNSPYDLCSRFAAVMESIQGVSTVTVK
# Summary of the method: as §1
# Sequence of USP24 (Q9UPU5 whole entry): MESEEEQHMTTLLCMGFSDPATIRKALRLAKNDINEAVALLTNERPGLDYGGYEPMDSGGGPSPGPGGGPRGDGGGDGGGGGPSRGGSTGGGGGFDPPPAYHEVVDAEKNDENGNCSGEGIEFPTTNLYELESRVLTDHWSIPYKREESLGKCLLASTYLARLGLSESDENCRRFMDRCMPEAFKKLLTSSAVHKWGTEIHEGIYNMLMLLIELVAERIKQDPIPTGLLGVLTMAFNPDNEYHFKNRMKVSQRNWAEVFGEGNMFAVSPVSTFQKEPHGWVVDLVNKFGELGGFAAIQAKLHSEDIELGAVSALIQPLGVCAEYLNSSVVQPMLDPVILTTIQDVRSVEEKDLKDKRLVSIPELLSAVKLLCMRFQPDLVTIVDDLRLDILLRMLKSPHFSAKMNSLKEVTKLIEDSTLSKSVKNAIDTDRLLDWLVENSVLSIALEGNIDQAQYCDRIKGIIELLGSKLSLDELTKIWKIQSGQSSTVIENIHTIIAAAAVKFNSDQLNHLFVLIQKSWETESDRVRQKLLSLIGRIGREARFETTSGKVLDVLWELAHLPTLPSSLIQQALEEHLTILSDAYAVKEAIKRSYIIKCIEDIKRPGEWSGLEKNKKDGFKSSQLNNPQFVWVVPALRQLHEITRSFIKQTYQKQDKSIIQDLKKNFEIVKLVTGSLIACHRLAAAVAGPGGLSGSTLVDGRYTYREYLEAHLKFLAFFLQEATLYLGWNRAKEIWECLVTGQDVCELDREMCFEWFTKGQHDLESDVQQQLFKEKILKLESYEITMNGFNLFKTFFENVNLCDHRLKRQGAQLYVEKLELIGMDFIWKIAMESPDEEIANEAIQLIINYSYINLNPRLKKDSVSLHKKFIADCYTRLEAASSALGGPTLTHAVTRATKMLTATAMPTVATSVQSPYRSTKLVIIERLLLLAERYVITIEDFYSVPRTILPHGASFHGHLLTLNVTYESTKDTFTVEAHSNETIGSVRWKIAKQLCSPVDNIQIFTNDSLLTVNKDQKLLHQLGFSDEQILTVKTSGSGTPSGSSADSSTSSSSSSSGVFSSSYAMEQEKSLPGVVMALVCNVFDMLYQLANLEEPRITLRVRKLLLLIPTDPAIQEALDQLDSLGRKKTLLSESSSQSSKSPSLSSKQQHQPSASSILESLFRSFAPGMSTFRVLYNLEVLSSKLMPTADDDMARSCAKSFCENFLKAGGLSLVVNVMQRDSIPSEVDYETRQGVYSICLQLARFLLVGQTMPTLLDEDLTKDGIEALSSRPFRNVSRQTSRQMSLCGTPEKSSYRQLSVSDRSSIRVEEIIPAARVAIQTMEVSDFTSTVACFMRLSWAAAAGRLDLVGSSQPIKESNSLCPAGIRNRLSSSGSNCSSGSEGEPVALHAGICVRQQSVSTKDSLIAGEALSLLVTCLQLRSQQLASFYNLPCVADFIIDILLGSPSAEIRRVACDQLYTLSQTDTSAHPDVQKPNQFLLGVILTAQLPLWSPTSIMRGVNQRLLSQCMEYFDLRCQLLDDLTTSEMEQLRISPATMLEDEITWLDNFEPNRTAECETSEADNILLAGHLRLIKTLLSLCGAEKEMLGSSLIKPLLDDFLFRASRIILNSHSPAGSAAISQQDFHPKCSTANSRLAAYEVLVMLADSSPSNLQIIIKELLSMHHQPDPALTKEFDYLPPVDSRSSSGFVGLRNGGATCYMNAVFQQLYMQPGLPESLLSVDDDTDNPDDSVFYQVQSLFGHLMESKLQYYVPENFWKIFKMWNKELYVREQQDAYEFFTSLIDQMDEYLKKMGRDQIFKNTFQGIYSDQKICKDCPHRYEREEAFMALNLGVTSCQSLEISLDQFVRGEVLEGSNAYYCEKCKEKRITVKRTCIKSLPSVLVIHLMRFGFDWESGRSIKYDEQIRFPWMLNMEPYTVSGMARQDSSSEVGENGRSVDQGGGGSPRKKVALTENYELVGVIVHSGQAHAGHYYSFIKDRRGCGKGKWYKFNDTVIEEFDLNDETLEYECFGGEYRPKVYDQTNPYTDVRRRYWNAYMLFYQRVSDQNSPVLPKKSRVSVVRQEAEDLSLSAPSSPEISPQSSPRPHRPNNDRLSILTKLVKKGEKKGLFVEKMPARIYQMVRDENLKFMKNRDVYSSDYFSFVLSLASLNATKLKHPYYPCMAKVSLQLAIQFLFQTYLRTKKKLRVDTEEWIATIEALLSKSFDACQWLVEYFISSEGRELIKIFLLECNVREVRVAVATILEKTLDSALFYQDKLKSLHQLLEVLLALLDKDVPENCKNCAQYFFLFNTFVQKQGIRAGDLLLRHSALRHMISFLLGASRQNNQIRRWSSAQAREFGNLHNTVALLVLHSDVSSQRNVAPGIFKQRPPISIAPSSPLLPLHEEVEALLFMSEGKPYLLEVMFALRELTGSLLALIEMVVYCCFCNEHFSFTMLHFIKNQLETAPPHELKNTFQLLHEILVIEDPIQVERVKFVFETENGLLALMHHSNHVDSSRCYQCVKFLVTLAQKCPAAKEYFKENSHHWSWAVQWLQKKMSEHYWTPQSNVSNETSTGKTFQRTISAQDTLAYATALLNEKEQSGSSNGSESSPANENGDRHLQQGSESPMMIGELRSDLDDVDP
smiles,measurement,setting,value
Cc1cc(NC(=O)CCl)n(-c2ccccc2)n1,log2 ratio of Biotin-Ahx-Ub-VS probe labelling,USP19,-0.106
same,log2 ratio of Biotin-Ahx-Ub-VS probe labelling,USP22,0.086
same,log2 ratio of Biotin-Ahx-Ub-VS probe labelling,USP24,-0.201
same,log2 ratio of Biotin-Ahx-Ub-VS probe labelling,USP25,-0.721
same,log2 ratio of Biotin-Ahx-Ub-VS probe labelling,USP28,-1.03 (active)
